Experimental data published in the supplement of paper PMC8728848.
Many of the other results were omitted from the sample, so the strongest signals are more common in it than they were.

Legend:
Test in all cases: glycan array binding signal (z-score within array); higher = stronger binding
Settings in all cases: glycan notation: IUPAC condensed, linker removed; mutation: R82H, R255H
[1] = biological target: Fuc(a1-2)Gal(b1-3)GlcNAc(b1-3)[Gal(b1-4)GlcNAc(b1-6)]Gal(b1-4)Glc
Procedure, shortened: (§1)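 Arrays were curated from the Consortium for Functional Glycomics database, 3228 in total, and kept only where the protein sequence was available. Binding is expressed as a within-array Z-score. This score was averaged across arrays of the same protein sequence at different concentrations or buffers and across linkers, and negative values can be read as non-binding.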

[2] = biological target: Fuc(a1-2)Gal(b1-3)[Fuc(a1-4)]GlcNAc(b1-2)Man(a1-3)[Fuc(a1-2)Gal(b1-3)[Fuc(a1-4)]GlcNAc(b1-2)Man(a1-3)]Man(b1-4)GlcNAc(b1-4)GlcNAc
Procedure, shortened: as §1

[3] = biological target: Fuc(a1-2)[Gal(a1-3)]Gal(b1-3)GlcNAc(b1-2)Man(a1-3)[Fuc(a1-2)[Gal(a1-3)]Gal(b1-3)GlcNAc(b1-2)Man(a1-6)]Man(b1-4)GlcNAc(b1-4)GlcNAc
Procedure, shortened: as §1

[4] = biological target: Fuc(a1-2)[Gal(a1-3)]Gal(b1-4)GlcNAc(b1-6)GalNAc
Procedure, shortened: as §1

[5] = biological target: Fuc(a1-2)[GalNAc(a1-3)]Gal
Procedure, shortened: as §1

[6] = biological target: Fuc(a1-2)[GalNAc(a1-3)]Gal(b1-3)GalNAc(b1-3)Gal(a1-4)Gal(b1-4)Glc
Procedure, shortened: as §1

[7] = biological target: Fuc(a1-2)[GalNAc(a1-3)]Gal(b1-3)GlcNAc(b1-2)Man(a1-3)[Fuc(a1-2)[GalNAc(a1-3)]Gal(b1-3)GlcNAc(b1-2)Man(a1-6)]Man(b1-4)GlcNAc(b1-4)GlcNAc
Procedure, shortened: as §1

[8] = biological target: Fuc(a1-2)[GalNAc(a1-3)]Gal(b1-4)GlcNAc(b1-2)Man(a1-3)[Fuc(a1-2)[GalNAc(a1-3)]Gal(b1-4)GlcNAc(b1-2)Man(a1-6)]Man(b1-4)GlcNAc(b1-4)GlcNAc
Procedure, shortened: as §1

[9] = biological target: Fuc(a1-2)[GalNAc(a1-3)]Gal(b1-4)GlcNAc(b1-3)Gal(b1-4)GlcNAc
Procedure, shortened: as §1

[10] = biological target: Fuc(a1-2)[GalNAc(a1-3)]Gal(b1-4)GlcNAc(b1-3)[Fuc(a1-2)[GalNAc(a1-3)]Gal(b1-4)GlcNAc(b1-6)]GalNAc
Procedure, shortened: as §1

[11] = biological target: Fuc(a1-3)[Gal(b1-4)]GlcNAc(b1-6)GalNAc
Procedure, shortened: as §1

[12] = biological target: Fuc(a1-3)[Gal3S(b1-4)]Glc
Procedure, shortened: as §1

Fuc(a1-4)GlcNAc = biological target: Fuc(a1-4)GlcNAc
Procedure, shortened: as §1

[13] = biological target: Gal(a1-3)Gal(b1-3)GlcNAc(b1-2)Man
Procedure, shortened: as §1

[14] = biological target: Gal(a1-3)[Gal(a1-4)]Gal(b1-4)GlcNAc
Procedure, shortened: as §1

Gal(a1-4)Gal(b1-4)Glc = biological target: Gal(a1-4)Gal(b1-4)Glc
Procedure, shortened: as §1

Gal(b1-2)Gal = biological target: Gal(b1-2)Gal
Procedure, shortened: as §1

Gal(b1-3)GalNAc = biological target: Gal(b1-3)GalNAc
Procedure, shortened: as §1

[15] = biological target: Gal(b1-3)GalNAc(b1-3)Gal(a1-4)Gal(b1-4)Glc
Procedure, shortened: as §1

[16] = biological target: Gal(b1-3)GalNAc(b1-4)Gal(b1-4)Glc
Procedure, shortened: as §1

[17] = biological target: Gal(b1-3)GlcNAc(a1-3)Gal(b1-4)GlcNAc
Procedure, shortened: as §1

[18] = biological target: Gal(b1-3)GlcNAc(b1-3)Gal(b1-4)Glc
Procedure, shortened: as §1

[19] = biological target: Gal(b1-3)GlcNAc(b1-6)GalNAc
Procedure, shortened: as §1

[20] = biological target: Gal(b1-3)[Fuc(a1-4)]GlcNAc(b1-6)GalNAc
Procedure, shortened: as §1

Gal(b1-4)GlcNAc(b1-2)Man = biological target: Gal(b1-4)GlcNAc(b1-2)Man
Procedure, shortened: as §1

[21] = biological target: Gal(b1-4)GlcNAc(b1-3)Gal(b1-4)GlcNAc(b1-2)Man(a1-3)[Gal(b1-4)GlcNAc(b1-3)Gal(b1-4)GlcNAc(b1-2)Man(a1-6)]Man(b1-4)GlcNAc(b1-4)GlcNAc
Procedure, shortened: as §1

[22] = biological target: Gal(b1-4)GlcNAc(b1-3)Gal(b1-4)GlcNAc(b1-3)Gal(b1-4)GlcNAc(b1-3)Gal(b1-4)GlcNAc(b1-3)Gal(b1-4)GlcNAc(b1-2)[Gal(b1-4)GlcNAc(b1-3)Gal(b1-4)GlcNAc(b1-3)Gal(b1-4)GlcNAc(b1-3)Gal(b1-4)GlcNAc(b1-3)Gal(b1-4)GlcNAc(b1-6)]Man(a1-6)[Gal(b1-4)GlcNAc(b1-3)Gal(b1-4)GlcNAc(b1-3)Gal(b1-4)GlcNAc(b1-3)Gal(b1-4)GlcNAc(b1-3)Gal(b1-4)GlcNAc(b1-2)Man(a1-3)]Man(b1-4)GlcNAc(b1-4)[Fuc(a1-6)]GlcNAc
Procedure, shortened: as §1

[23] = biological target: Gal(b1-4)GlcNAc(b1-3)Gal(b1-4)GlcNAc(b1-3)Gal(b1-4)GlcNAc(b1-3)Gal(b1-4)GlcNAc(b1-3)Gal(b1-4)GlcNAc(b1-3)Gal(b1-4)GlcNAc(b1-2)Man(a1-3)[Gal(b1-4)GlcNAc(b1-3)Gal(b1-4)GlcNAc(b1-3)Gal(b1-4)GlcNAc(b1-3)Gal(b1-4)GlcNAc(b1-3)Gal(b1-4)GlcNAc(b1-3)Gal(b1-4)GlcNAc(b1-2)Man(a1-6)]Man(b1-4)GlcNAc(b1-4)GlcNAc
Procedure, shortened: as §1

B1: Gal 8 (Mus musculus), Q9JL15 (protein)
chain: MGGSHHHHHHGMASMLSLNNLQNIIYNPIIPYVGTITEQLKPGSLIVIRGHVPKDSERFQVDFQLGNSLKPRADVAFHFNPHFKRSSCIVCNTLTQEKWGWEEITYDMPFRKEKSFEIVFMVLKNKFQVAVNGRHVLLYAHRISPEQIDTVGIYGKVNIHSIGFRFSSASALPHTLGDLQSMETSALGLTQINRENIQKPGKLQLSLPFEARLNASMGPGRTVVIKGEVNTNARSFNVDLVAGKTRDIALHLNPHLNVKAFVRNSFLQDAWGEEERNITCFPFSSGMYFEMIIYCDVREFKVAINGVHSLEYKHRFKDLSSIDTLSVDGDIRLLDVRSW
glycan array binding signal (z-score) [1]: 1.15
glycan array binding signal (z-score) [2]: -0.083
glycan array binding signal (z-score) [3]: 4.77
glycan array binding signal (z-score) [4]: -0.168
glycan array binding signal (z-score) [5]: -0.248
glycan array binding signal (z-score) [6]: -0.253
glycan array binding signal (z-score) [7]: 7.3
glycan array binding signal (z-score) [8]: 6.58
glycan array binding signal (z-score) [9]: -0.08
glycan array binding signal (z-score) [10]: 0.117
glycan array binding signal (z-score) [11]: -0.212
glycan array binding signal (z-score) [12]: -0.192
glycan array binding signal (z-score) (Fuc(a1-4)GlcNAc): 0.01
glycan array binding signal (z-score) [13]: -0.263
glycan array binding signal (z-score) [14]: -0.236
glycan array binding signal (z-score) (Gal(a1-4)Gal(b1-4)Glc): -0.18
glycan array binding signal (z-score) (Gal(b1-2)Gal): -0.193
glycan array binding signal (z-score) (Gal(b1-3)GalNAc): -0.251
glycan array binding signal (z-score) [15]: -0.235
glycan array binding signal (z-score) [16]: -0.226
glycan array binding signal (z-score) [17]: -0.269
glycan array binding signal (z-score) [18]: -0.263
glycan array binding signal (z-score) [19]: -0.274
glycan array binding signal (z-score) [20]: -0.243
glycan array binding signal (z-score) (Gal(b1-4)GlcNAc(b1-2)Man): -0.197
glycan array binding signal (z-score) [21]: 0.454
glycan array binding signal (z-score) [22]: 6
glycan array binding signal (z-score) [23]: 7.05
